Bioassay records from PubChem BioAssay.
The list is not random: actives were taken first. Their share in the collection is about 6.2%.
RORg inh: blocks mouse ROR gamma transcriptional activity | actives 5.4% (n = 310,000) | Drosophila S2 Gal4-RORgamma UAS-luciferase reporter, 20 h | AID 2551 | Potency, µM (highest dose often 53.6 µM), hits mostly inhibitors | P51450; further: nearly all actives have a fitted effect of over 60% in size
Target sequence (P51450 whole entry, looked up, the tested form may be a part): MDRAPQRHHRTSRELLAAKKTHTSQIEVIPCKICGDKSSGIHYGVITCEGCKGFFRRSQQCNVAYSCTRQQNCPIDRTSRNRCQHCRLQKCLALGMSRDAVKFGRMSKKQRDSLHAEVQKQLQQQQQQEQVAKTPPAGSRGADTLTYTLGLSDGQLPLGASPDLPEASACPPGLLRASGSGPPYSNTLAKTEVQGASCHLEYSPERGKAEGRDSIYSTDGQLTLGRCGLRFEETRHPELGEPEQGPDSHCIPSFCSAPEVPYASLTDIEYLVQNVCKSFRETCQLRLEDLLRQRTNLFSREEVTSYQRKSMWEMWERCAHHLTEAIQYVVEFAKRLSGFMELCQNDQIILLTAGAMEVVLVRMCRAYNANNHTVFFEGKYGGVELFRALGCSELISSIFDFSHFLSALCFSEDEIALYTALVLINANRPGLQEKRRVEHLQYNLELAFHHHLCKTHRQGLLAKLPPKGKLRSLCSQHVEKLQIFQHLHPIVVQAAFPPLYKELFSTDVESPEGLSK
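Stable Schneider cell line, Gal4 DNA-binding domain fused to ROR gamma, UAS-luciferase. Cmpd 1 hr RT → CuSO4 700 uM final → 20 hr RT → luciferase reagent 10 min → luminescence.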
Luc counter: blocks Kinase-Glo luciferase, a counter-screen artifact; Q27757; Kinase-Glo luciferase, ATP luminescence, 8 min; Potency, µM (titrated, usually from 38.3 µM), hits mostly inhibitors; actives 0.28% (n = 200,000); AID 1379; further: nearly all actives have a fitted effect of over 60% in size
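Compound is pinned into ATP-containing buffer (10 uM ATP, imidazole pH 7.2, 7 mM MgCl2). Kinase-Glo luciferase reagent is then added. Light output is recorded following an 8-min room-temperature incubation.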
Gal4-VP16 FLuc: Gal4-VP16 reporter inhibition counter-screen. actives 3.5% (n = 310,000). AID 2546. Drosophila S2 Gal4-VP16 UAS-luciferase, luminescence, 20 h. Potency, µM (series often up to 53.6 µM), actives largely listed as inhibitors;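 further: Gal4-VP16 expression switched on by copper sulfate through the metallothionein promoter; nearly all actives have a fitted effect of over 50% in size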
Numbers stand for hits; 0 = inactive; ? = inconclusive; - = no result given; ! = a repeat was not active; [ ] = another dose, or the depositor's remark. The call rests on the fitted dose curve; in most records, active means well fitted curve in the direction sought with a large enough effect; inconclusive means small, poorly fitted or top-dose-only effect, or another doubt; inactive means no such curve, though single readings can be large; an effect the other way counts as inactive or inconclusive.

SMILES	RORg inh	Luc counter	Gal4-VP16 FLuc
Cc1cc(=O)[nH]c(N/N=C/c2ccccn2)n1	?	0	0
CCC(C)[C@H]1CNC(=S)N1CCc1cc(C(F)(F)F)cc(C(F)(F)F)c1 (some centres not stated)	2.2µM	-	4µM
Cc1ccc2nc(NC(=S)NC(=O)c3ccco3)sc2c1	0.28µM	0	3.5µM
C[C@@H](C(=O)Nc1ccc2ccccc2c1)[C@H]1C[C@]1(C)[C@H](N)c1ccccc1	0	-	0
Cc1cccc(C(=O)Nc2nnc(C3=COCCO3)o2)c1	0.5µM	0	1µM
Cc1ccc(C(=O)N/C(=C\c2ccc(-c3cc(Cl)ccc3Cl)o2)C(=O)NCc2cccnc2)cc1	?	0	0
CCOc1ccc(NC(=O)c2ccccc2CO)cc1	0	0	0
O=C(O)c1ccccc1NS(=O)(=O)c1ccc2ccccc2c1	0	-	0
COc1cc(OC)cc(C(=O)NC(=S)Nc2cccnc2)c1	0	?	0
CC(=O)Nc1ccccc1NC(=O)C/C(C)=N/NC(=O)c1cccnc1	0	-	0
CC(C)(C)CNc1nc(C#N)nc(Nc2ccccc2)n1	-	-	0
COc1ccc(N2C(=O)C(CC(=O)Nc3ccc(F)cc3)N(CCc3ccc(OC)c(OC)c3)C2=O)cc1 (configuration not stated)	0	0	0
Cc1ccccc1NC(=O)CC1SC(=Nc2ccc(O)cc2)NC1=O (configuration not stated)	0	-	0
Cc1ccccc1OCC(=O)Nc1ccc2c(c1)OCCO2	0	-	0
CCN1C(=O)/C(=c2\sc3nc(=O)c(Cc4ccccc4)nn3c2=O)c2ccccc21	?	-	0
O=[N+]([O-])c1ccc(O)c(/C=N/Nc2ccccc2Cl)c1	?	0	?
COc1ccccc1C/C(N)=N/OC(=O)c1cccc([N+](=O)[O-])c1C	0	0	12.6µM
COc1ccccc1NC(=O)Cc1nnc(SCC(=O)c2ccccc2)n1C	0	-	0
Cc1ccc(S(=O)(=O)c2ncccc2N)cc1	0	-	0
CCn1c(Cc2cccc3ccccc23)nnc1SCC(=O)Nc1nccs1	14µM	0	?
Cc1ccc2oc(C(=O)Nc3nnc(CC(C)C)s3)c(C)c2c1	7.1µM	-	0
Cc1ccc(NC(=O)CCC(=O)N/N=C/c2ccc(O)cc2)cc1	0	-	0
CCN(Cc1ccccc1)C(=O)/C=C/c1ccccc1[N+](=O)[O-]	0	0	0
COc1ccc(-c2cn(-c3cccc(C)c3)c(=O)[nH]2)cc1OC	0	0	0
CCc1cccc(C)c1NC(=S)NCc1ccc2c(c1)cc(C)n2C	5.62µM	0	7.94µM
SMILES	RORg inh	Luc counter	Gal4-VP16 FLuc
CNC(=S)N/N=C/c1cc(Br)cc(Br)c1O	3.16µM	0	3.16µM
Cc1ccc(NC(=S)NC2CC3CCCC(C2)N3Cc2cccs2)cc1 (configuration not stated)	4.47µM	0	?
COc1cc(/C=N/NC(N)=O)ccc1OCC(=O)Nc1ccc(C)c(C)c1	0	0	0
CC(OC(=O)CC1Sc2ccccc2NC1=O)C(=O)NC1CCCC1 (configuration not stated)	0	-	0
CSc1cccc(NC(=O)CN(c2cc(C)ccc2C)S(C)(=O)=O)c1	?	-	0
CCOC(=O)C(=NCCCN(C)C)NNc1cc(C(F)(F)F)ccc1Cl	0	0	0
Cc1ccn2c(C(=O)N/N=C\c3cccs3)c(C)nc2c1	?	0	0[0.365 µM]
Cc1cc(NC(=S)Nc2cccnc2)ccc1Br	12.6µM	0	?
CCn1c(=NC(=O)CCS(=O)(=O)c2ccccc2)sc2cccc(OC)c21	0	-	15.8µM
Cc1cc(C)n(-c2nc3ccccc3c(=O)n2OCC(=O)Nc2c(C)cccc2C)n1	11µM	0	?
O=C(Cc1ccccc1Cl)Nc1nc2ccccc2[nH]1	7.1µM	-	?
Cc1cc(C)nc(-n2nc(C)c(Oc3ccccc3O)c2C)n1	10µM	0	?
O=C(CN1CCCCC1)N1CCN(C(=O)CN2CCCCC2)CC1	0	0	0
O=C(COc1ccc2ccccc2c1)NNC(=O)C(=O)Nc1ccccc1	0	-	0
O=C(NC(=S)Nc1ccccn1)c1ccco1	13µM	0	?
CCOC(=O)NCc1ccc2c(c1)cc(C)n2C	0	0	0
COc1ccccc1NC(=O)N1C2CCCC1CC(NC(=O)c1ccccc1)C2 (configuration not stated)	0	0	0[10 µM]
CCOC(=O)c1cc2sccc2n1CC(=O)C(C)(C)C	0	0	0
CC1=C(C)/C(=N\OS(=O)(=O)c2ccccc2)C=CC1=O	2.5µM	0	2.5µM
Cc1ccc(CNC(=O)C2CCCN(C(=O)Nc3ccc(F)cc3)C2)cc1 (configuration not stated)	0	-	0
Cc1ccc(S/C=C\C(=O)c2ccccc2)cc1	0	0	14µM
O=C(Nc1ccc(Cl)c(Cl)c1)Nc1ccccc1C(=O)O	?	0	?
CCOC(=O)c1c(NC(=O)c2ccco2)sc2c1CCCCC2	0	0	0
CC(C)CCCC(C)C1CCC2C3CC(=O)[C@H]4CC(O)CC[C@]4(C)C3CC[C@@]12C (some centres not stated)	0	0	0
COc1ccc(-n2nc3c(N4CCC(C(=O)N5CCC(C)CC5)CC4)nnc(C)c3c2C)cc1	0	-	0
SMILES	RORg inh	Luc counter	Gal4-VP16 FLuc
CCCCC(=O)NNC(=S)NCc1ccccc1	14µM	0	0
CCOC(=O)C(=O)N=Nc1c(O)[nH]c2ccccc12	0	0	0
N#Cc1ccc(C[C@H](C(=O)O)N2C(=O)c3ccc(C(=O)O)cc3C2=O)cc1	0	-	0
Cc1ccc(NC2=NCC(Cc3ccc(Br)cc3)S2)cc1 (configuration not stated)	13µM	0	?
COc1cc(/C=C/C(=O)/C=C(O)/C=C/c2ccc(O)c(OC)c2)ccc1O	16µM!	0	?
CC(C)(C)c1cn(-c2ccc(F)cc2)c(=S)[nH]1	8.9µM	0	10µM
C/C(=N\NC(=O)c1cccc([N+](=O)[O-])c1)c1ccco1	?	-	0
CN(C)c1ccc(-c2nc(N3CCNCC3)c3ccccc3n2)cc1	?	0	0
CN1CCN(c2ccc(NC(=O)N3CCc4ccccc43)cc2)CC1	10µM	-	8.91µM
CCn1c(-c2ccccc2Cl)nn(CC(=O)Nc2ccc(OC)cc2)c1=S	0	0	0
CCCc1cc2c(=O)c(-c3nc4ccccc4s3)c(COCC(=O)O)oc2cc1O	0	0	0
Cc1ccccc1C(=O)NC1CCN(CC(=O)NCc2cccs2)CC1	0	0	0[10 µM]
CC(C)CCNCC(=O)NC(c1ccccc1)c1ccccc1	0	0	0
COc1ccc(N2C(=O)NC3CC2(C)Oc2ccc(Cl)cc23)cc1OC (configuration not stated)	0	0	0
CCC(Cc1ccccc1)n1c(=S)[nH]c2ccccc2c1=O (configuration not stated)	3.5µM	0	?
O=C(O)c1ccc(NC(=S)NC(=O)c2cccnc2)cc1	?	-	0
O=C(CSc1nc2ccccc2c(=O)n1CC1CCCO1)NCC1CCCO1 (configuration not stated)	0	0	0
COc1ccc(C#CC2C=CC(Oc3cc(C)cc(C)c3)C(CO)O2)cc1 (configuration not stated)	0[10 µM]	-	0[10 µM]
NC(=O)NC(N)=O	0	-	0
Cc1noc(C)c1-c1nc(NC2CCNCC2)c2ccccc2n1	0	-	0
Cc1ccc(S(=O)(=O)C2(C(=O)Nc3nccs3)CC2)cc1	?	0	?
